The entries come from a sample that favours hits as a whole.
TbPYK inhibitor: T. brucei pyruvate kinase inhibition; Potency, µM (top dose mostly 76.8 µM), for inactives: top-dose activity, negative = inhibition, most hits filed as inhibitors; 0.12% of 410,000 active; AID 624173; TbPYK enzyme, Kinase-Glo Plus ATP luminescence, 45 min; Q57TT1; further: potency means the concentration at half of the fitted maximal effect; on the % scale 0 is the no-effect control and ±100 the full control effect; nearly all actives have a fitted effect of over 50% in size
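Luminescence from Kinase-Glo Plus, added after a 45-minute room-temperature reaction, served as the end-point read-out. The enzyme and substrate were preincubated with compound before ADP (130 uM final) initiated turnover. Concentration-effect curves came from normalized qHTS data.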
CHX counter: counter-screen for Shiga toxin inhibitors: cycloheximide protein synthesis inhibition | cell reporter, cycloheximide protein synthesis inhibition counterscreen | max response, % | 12% of 300,000 active | AID 2314; in the data active means max response mostly above about 13%, no sharp cut-off; inactive means mostly below about 14%; further: read at 38.3 µM for the half of the compounds with a filed dose; 0% is about no effect
FBPA Giardia inh: Giardia lamblia aldolase inhibition; purified Giardia FBPA; Potency, µM (titrated, usually from 59.6 µM), for inactives: at the top dose activity, negative = inhibition, most hits filed as inhibitors; 0.71% of 290,000 active; AID 2451; further: potency means the concentration at half of the fitted maximal effect; on the % scale 0 is the no-effect control and ±100 the full control effect; nearly all actives have a fitted effect of over 55% in size
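Giardia FBPA (40 nM reagent) was preincubated 10 min at RT with compound (up to 57.5 uM final), then substrate plus GAPDH/TPI/NAD/arsenate coupling system with diaphorase/resazurin was added; resorufin fluorescence (525/598 nm) was read after 20 min.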
LmPK inh: blocks Leishmania mexicana pyruvate kinase activity; AID 1721; Q27686; Potency, µM (doses to about 57.5 µM), inactives show at the top dose activity change, negative = inhibition, usual class: inhibitors; purified LmPK, Kinase-Glo ATP luminescence, 1 h; 0.37% of 290,000 active; further: potency means the concentration at half of the fitted maximal effect; on the % scale 0 is the no-effect control and ±100 the full control effect
Target sequence (Q27686 whole entry, looked up): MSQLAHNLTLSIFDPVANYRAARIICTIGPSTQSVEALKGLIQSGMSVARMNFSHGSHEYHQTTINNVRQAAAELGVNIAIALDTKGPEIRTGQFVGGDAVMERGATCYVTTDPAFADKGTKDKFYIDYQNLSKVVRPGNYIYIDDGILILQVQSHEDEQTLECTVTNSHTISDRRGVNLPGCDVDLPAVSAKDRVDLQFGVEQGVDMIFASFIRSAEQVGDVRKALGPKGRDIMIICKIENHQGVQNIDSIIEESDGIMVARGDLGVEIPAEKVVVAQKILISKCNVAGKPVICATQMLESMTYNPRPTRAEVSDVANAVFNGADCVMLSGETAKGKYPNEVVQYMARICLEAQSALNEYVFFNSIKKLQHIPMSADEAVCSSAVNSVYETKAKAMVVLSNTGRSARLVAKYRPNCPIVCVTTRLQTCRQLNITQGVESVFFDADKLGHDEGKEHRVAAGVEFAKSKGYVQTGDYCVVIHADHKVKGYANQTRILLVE
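Purified LmPK (0.1 nM) with 0.5 mM PEP and 0.1 mM ADP in imidazole buffer pH 7.2 with MgCl2/KCl, 1 h at room temperature. ATP formed was read by luciferase luminescence and normalized to no-enzyme and uninhibited controls.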
Shiga inhibitor: blocks Shiga toxin action in Vero cells; Vero cells, Shiga toxin protein synthesis inhibition reporter; inhibition, % at 38.7 µM; 9.2% of 290,000 active; AID 2315; in the data active means inhibition mostly above about 28%, no sharp cut-off; inactive means mostly below about 43%; further: 0% is about no effect
Sm TGR inh: S. mansoni TGR enzyme inhibition; Q962Y6; purified TGR, DTNB reduction, TNB absorbance 405 nm; Potency, µM (series often up to 114 µM), inactives show top-dose activity change, negative = inhibition, usual class: inhibitors; 3% of 360,000 active; AID 485364; further: potency means the concentration at half of the fitted maximal effect; on the % scale 0 is the no-effect control and ±100 the full control effect; nearly all actives have a fitted effect of over 60% in size
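First, TGR (20 nM dispensed) and NADPH were mixed with compound. Second, a 15 min room-temperature incubation followed. Third, further NADPH and then DTNB were added to start the reaction. Finally, TNB absorbance was monitored kinetically.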
The depositor's hits bear a star; ? = inconclusive; · = not tested or not shown; [ ] = dose if it differs, or a comment. Unless noted, the call rests on the fitted dose curve; in most records, active means well fitted curve in the direction sought with a large enough effect; inconclusive means small, poorly fitted or top-dose-only effect, or another doubt; inactive means no such curve, though single readings can be large; an effect the other way counts as inactive or inconclusive.

SMILES	TbPYK inhibitor	CHX counter	FBPA Giardia inh	LmPK inh	Shiga inhibitor	Sm TGR inh
COc1ccc(/C=C(/C#N)C(=O)Nc2ccccc2C)cc1C(=O)O	-5%	0	5%	-3%	-4	-11%
COC(=O)N1[C@H](C)C=C[C@]1(Cc1ccccc1)C(=O)NCc1ccc(C)o1	·	·	-6%	·	·	·
Cc1sc(N)nc1-c1ccc(Oc2ccccc2)cc1	1%	19*	6%	2%	78	16%
CC(C)(C)c1ccc(OCc2nc(-c3ccccn3)no2)c(Br)c1	-5%	84*	1%	2%	96*	0%
Cc1ccc(-n2ncc3c(=O)n(CC(N)=O)cnc32)cc1C	3%	7	-3%	0%	17	12%
COc1ccc(Cc2nc(-c3ccncc3)no2)cc1	4%	37*	6%	2%	85*	14%
CCc1ccccc1NC(=O)c1ccc(-c2csc(C)n2)cc1	-5%	27*	-3%	3%	53*	0%
Cc1ccc(NC(=O)CN2C(=O)COc3ccc(S(=O)(=O)NC4CCCC4)cc32)cc1Cl	-7%	·	·	·	·	0%
O=C(Cn1cccc1C(=O)c1ccccc1)NCc1ccc2c(c1)OCO2	0%	29*	22%	5%	52*	27%
COc1cc(Nc2nc3c(S(=O)(=O)c4cccc(Cl)c4)nnn3c3ccsc23)cc(OC)c1	-6%	·	·	·	·	11%
Cc1ccc(-c2nnc(-c3cccs3)o2)cc1	0%	31*	-1%	?	72*	·
COc1ccc(NC(=O)Cc2ccccc2)cc1	-9%	30*	0%	-10%	38*	-1%
O=C1CC(c2ccccc2)CC(O)=C1C=Nc1ccccc1 (centres undefined)	2%	30*	-2%	1%	92*	0%
CC(=O)Nc1ccc(NC(=O)CCCc2c[nH]c3ccccc23)cc1	1%	1	1%	-3%	-19	-2%[57.1 µM]
COc1cc(/C=N/Nc2cccc(C)c2)ccc1OC(=O)c1cccs1	-12%	18*	-4%	5%	33	-29%
Cc1cc(C)c2c(n1)SCC(=O)N2CC(=O)Nc1c(C)cccc1C	1%	1	3%	0%	11	-21%
O=C(Nc1nc2ccccc2[nH]1)C1CCC1	-5%	42*	0%	?	108*	-8%
O=[N+]([O-])c1cc(/C=N\Nc2nccs2)ccc1O	·	-2	?	?	-5	28µM*
COc1ccc(S(=O)(=O)N(CC(=O)N(C)Cc2ccccc2)c2ccc(Cl)cc2)cc1	5%	·	·	·	·	16%
COc1ccc(C(=O)NC(=S)N2CCN(c3ccccc3OC)CC2)cc1	0%	5	16%	1%	-11	-9%
COc1ccccc1-c1nc(S(=O)(=O)c2ccc(Cl)cc2)c(N2CCCCCC2)o1	0%	·	·	·	·	?
CC(=O)Nc1cccc(NC(=O)Nc2ccc(C)c(Cl)c2)c1	0%	30*	0%	2%	48*	-13%
COC(=O)c1ccc(NC(=O)NC2CCCCC2)cc1	-4%	41*	3%	-4%	110*	0%
CNC(=O)c1cc2c(s1)-c1ccccc1CC2	-5%	49*	-4%	4%	100*	·
Cc1nn2c(N3CCN(CCO)CC3)c3c(nc2c1-c1ccccc1)CCCC3	-2%	-1	-1%	2%	-13	13%
SMILES	TbPYK inhibitor	CHX counter	FBPA Giardia inh	LmPK inh	Shiga inhibitor	Sm TGR inh
CC(C)C(=O)N1CCc2cc(-c3csc(N)n3)ccc21	-21%	22*	-10%	3%	37	-28%
CS/C(N)=N/N=C/c1cc(C)ccc1O	4%	38*	-1%	-13%	61*	8%
CCc1nnc(NC(=O)C2Cc3ccccc3CN2S(=O)(=O)CC)s1 (centres undefined)	-18%	20	1%	6%	20	8%
N#Cc1nc(/C=C/c2ccccc2)oc1NCCCN1CCOCC1	-5%	33*	-9%	-2%	83*	2%
Nc1ccc(-c2cc3ccccc3oc2=O)cc1	-4%	-6	-1%	5%	-14	-11%
CC(/C=N/NC(=O)c1ccccc1F)=C\c1ccccc1	8%	47*	4%	-2%	107*	-13%
COC(=O)C1=C(C(=O)OC)C(c2cc(Br)ccc2O)c2sc(=O)[nH]c2S1 (centres undefined)	-16%	1	-16%	-2%	-9	?
Oc1ccccc1/C=N/Nc1nn[nH]n1	-13%	-3	?	-12%	15	12%
O=C(Nc1ccccc1Cl)c1cc2ccccc2o/c1=N\O	-5%	41*	2%	1%	123*	8%
COC(=O)CSc1nnc(Cc2ccccc2)n1-c1ccc(C)cc1	-5%	14*	-3%	2%	0	-7%
Cc1c(Cl)cccc1NC(=O)CSc1cc(-c2ccccc2)ncn1	1%	·	·	·	·	-2%
Nc1nc(SCc2ccc(Cl)cc2)ns1	0%	38*	-14%	7%	68*	-10%
CCc1nc2cc(Cl)c(Cl)cc2[nH]1	4%	11*	13%	-7%	-16	0%
COCc1c(C(=O)NCCOc2ccc(Cl)cc2)oc2ccccc12	0%	·	·	·	·	-7%
Cc1ccc(OCc2nc(-c3ccccc3)no2)cc1	-23%	45*	0%	-5%	84*	10%
COc1cccc(C(=O)Nc2nnc(SCC(=O)NC3CCCC3)s2)c1	3%	7	-15%	-3%	31	-15%
COCC(=O)N(CCc1ccccc1)Cc1cc2cc(C)ccc2nc1Cl	-5%	9	10%	26%	·	40µM*
O=[N+]([O-])C1=CC=C2C(=NC3(CCCCC3)N2O)C1=NCCc1ccccc1	-20%	-6	?	6%	-2	45µM*
COc1ccc(-n2c(=O)[nH]cc(C(=O)Nc3ccc4c(c3)OCCO4)c2=O)cc1OC	-4%	-4	-9%	1%	15	-22%
